Sampled rows, rich in hits. Any-hit rate of the full collection: about 20%.
Pf growth 48h = P. falciparum growth inhibition at 48 hours (one generation). P. falciparum luciferase growth in erythrocytes, 48 h. Potency, µM (titrated, usually from 28.7 µM), actives largely listed as inhibitors. 5.9% of 310,000 active. AID 504832
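Growth was read as firefly luciferase luminescence after a 48 h, 37 C, 5% CO2 exposure of compounds to reporter-bearing P. falciparum cultures (0.1% parasitemia, 2% hematocrit final) in Albumax-supplemented RPMI 1640.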
Pf growth 96h = P. falciparum growth inhibition at 96 hours. Potency, µM (doses to about 28.7 µM), usual class: inhibitors. 6.9% of 320,000 active. P. falciparum luciferase reporter growth, 96 h
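96 h incubation, 37 C, 5% CO2, of luciferase-reporter P. falciparum-infected RBCs (2% hematocrit, 0.05% parasitemia final) with test compounds; endpoint luminescence.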
HCMV inh = human cytomegalovirus inhibition. HFF cells, HCMV-luciferase reporter, 72 h; hits give low values. activity change, negative = inhibition, % at 57.5 µM. 4.5% of 410,000 active. AID 1259415; in the data active = activity change below about -60%; inconclusive = no clear call, values can overlap the other calls; inactive = above about -39%
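Compounds were evaluated in HFFs infected with an HCMV luciferase reporter virus (MOI 1 PFU/cell). Luciferase in lysates collected 72 h post infection served as the replication measure.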
Shiga toxin inh = inhibitors of Shiga toxin in Vero cells; Vero cells, Shiga toxin protein synthesis inhibition reporter; inhibition, % at 38.7 µM; 9.2% of 290,000 active; AID 2315; in the data active = inhibition mostly above about 28%, no sharp cut-off; inactive = mostly below about 43%
Cycloheximide cs = counter-screen for Shiga toxin inhibitors: cycloheximide protein synthesis inhibition; cell reporter, cycloheximide protein synthesis inhibition counterscreen; max response, %; 12% of 300,000 active; AID 2314; in the data active = max response mostly above about 13%, no sharp cut-off; inactive = mostly below about 14%; also: read at 38.3 µM for the half of the compounds with a filed dose
A number is an active result; [ ] = remark or other dose. Unless noted, calls follow the shape of the dose curve; as a rule, active = well fitted inhibition curve with a large enough effect; inconclusive = small, poorly fitted or top-dose-only effect, or another doubt; inactive = no such curve, though single readings can be large or run the other way.

CSc1ccc(/C=C/C(=O)OCC(=O)NC2CC2)cc1 was read as Pf growth 48h inactive, Pf growth 96h inconclusive and HCMV inh inactive.
Cc1cccnc1NC(=O)Cn1nc(-c2ccccc2)oc1=S was read as Pf growth 48h inactive, Pf growth 96h inactive, HCMV inh inactive, Shiga toxin inh 89 and Cycloheximide cs 40.
`CCN(CC)c1ccc(/C=C(\C#N)c2nc(-c3cccs3)c(NC(C)=O)s2)cc1` gave Pf growth 48h 13.1µM, Pf growth 96h 7.38µM, Shiga toxin inh inactive and Cycloheximide cs inactive.
`CSc1ccccc1NC(=O)COc1ccc(Cl)cc1` gave Pf growth 48h inactive, Pf growth 96h inconclusive, HCMV inh inactive, Shiga toxin inh 48.4 and Cycloheximide cs 32.4.
For O=C(Cn1ncc2c3ccccc3n(Cc3ccccc3F)c2c1=O)NCc1ccccc1Cl the results were HCMV inh inactive.
Screening CCC(=O)Nc1cccc(NC(=S)NC(=O)c2ccccc2Cl)c1 returned Pf growth 48h inactive, Pf growth 96h inconclusive, HCMV inh inactive, Shiga toxin inh inactive and Cycloheximide cs 25.
`COc1ccccc1CNC(=O)c1sc2nc3n(c(=O)c2c1C)CCC3` gave HCMV inh inactive.
O=C(O)c1[nH]c2ccc(Cl)cc2c1CC(=O)N1CCN(c2ccccc2)CC1 was read as Pf growth 48h inactive, HCMV inh inactive, Shiga toxin inh inactive and Cycloheximide cs inactive.
For Cc1ccc(NC(=O)c2cn(-c3cccc(C)n3)cn2)cc1 the results were Pf growth 48h inactive, Pf growth 96h inactive, HCMV inh inactive, Shiga toxin inh 90 and Cycloheximide cs 39.
For O=C1CCC[C@@H]2[C@@H](Cc3ccccc3)[C@H](N3CCN(c4ccccc4)CC3)C[C@@H]3CCN1[C@@H]32 the results were HCMV inh -80.
COc1ccc(-c2nc(SCc3ccccc3)n(C(=O)c3ccco3)n2)cc1 was read as Pf growth 48h inactive, Pf growth 96h inactive, HCMV inh inactive, Shiga toxin inh inactive and Cycloheximide cs 26.
For CC1(CC(=O)Nc2ccccc2)NC(=S)N(c2ccccc2)N1 (configuration not stated) the results were Pf growth 48h inactive, Pf growth 96h inactive, HCMV inh inactive, Shiga toxin inh 44 and Cycloheximide cs 24.
COC(=O)C(C)Sc1nnc2n(-c3cccc(C)c3)c(=O)c3c4c(sc3n12)CCCC4 (configuration not stated) was read as Pf growth 48h 10µM, Pf growth 96h 12µM, HCMV inh inactive, Shiga toxin inh inactive and Cycloheximide cs inactive.
COCCN(Cc1nc2ccccc2c(=O)[nH]1)C(=O)c1cccc(S(=O)(=O)N2CCCC2)c1 was read as Pf growth 48h inconclusive, Pf growth 96h inactive and HCMV inh inactive.
CCCc1ccc(S(=O)(=O)N2CCC(c3nnc(-c4cccc(C)c4)o3)CC2)cc1 was read as HCMV inh -77.7.
For COc1cc(OC)c2c(=O)cc(-c3cccnc3)oc2c1 the results were Pf growth 48h inactive, Pf growth 96h inactive, HCMV inh inactive, Shiga toxin inh inactive and Cycloheximide cs inactive.
For CC(C)(C)c1cc(C(=O)N/N=C/c2ccccn2)n[nH]1 the results were Pf growth 48h inactive, Pf growth 96h inactive, HCMV inh inactive, Shiga toxin inh 52.6 and Cycloheximide cs 21.1.
For CC1CCCCC12NC(=O)N(CC(=O)NCc1ccc3c(c1)OCO3)C2=O (configuration not stated) the results were Pf growth 48h inconclusive, Pf growth 96h inactive, HCMV inh -80, Shiga toxin inh inactive and Cycloheximide cs inactive.
CS(=O)(=O)c1ccc2nc(NC(=O)C3CCCO3)sc2c1 (configuration not stated) was read as Pf growth 48h inactive, Pf growth 96h inactive, HCMV inh inactive, Shiga toxin inh inactive and Cycloheximide cs inactive.
COc1cccc(-c2cc(N3CCN(C(=O)c4ccoc4)CC3)n3nc(-c4cccc(Cl)c4)cc3n2)c1 was read as HCMV inh -94.
C[C@@]12C(=O)N(c3ccc(C(F)(F)F)cc3)C(=O)N1[C@@H]1c3ccccc3OC[C@@H]1[C@H]2c1ccccc1 was read as Pf growth 48h inconclusive, Pf growth 96h 4.1µM, Shiga toxin inh inactive and Cycloheximide cs inactive.
Cc1ccc2[nH]c(=O)c3cc(C(=O)N(C)Cc4ccco4)sc3c2c1 was read as Pf growth 96h inactive, HCMV inh inactive, Shiga toxin inh inactive and Cycloheximide cs 23.
`Fc1ccc(Br)cc1C1C=C(c2ccc(Br)s2)Nc2ncnn21` (configuration not stated) gave Pf growth 48h inactive, Pf growth 96h inactive, Shiga toxin inh inactive and Cycloheximide cs inactive.
Screening O=c1[nH][nH]c(-c2ccccc2O)c1C(C[N+](=O)[O-])c1ccc(Br)cc1 (configuration not stated) returned Pf growth 48h inactive, Pf growth 96h inactive, HCMV inh inconclusive, Shiga toxin inh inactive and Cycloheximide cs inactive.
COc1cc(/C=C/c2ccc3cccc([N+](=O)[O-])c3n2)ccc1OCC#N was read as Pf growth 48h inactive, Pf growth 96h inactive, HCMV inh -93, Shiga toxin inh inactive and Cycloheximide cs inactive.
Screening NNC(=O)c1cc2c(s1)-c1cc(Cl)ccc1SC2 returned Pf growth 48h 9.3µM, Pf growth 96h inactive, HCMV inh inactive, Shiga toxin inh inactive and Cycloheximide cs 28.
`Cn1ccc(C(=O)N/N=C/c2ccccc2[N+](=O)[O-])n1` gave Pf growth 48h inactive, Pf growth 96h inactive, HCMV inh inactive, Shiga toxin inh 100 and Cycloheximide cs 40.
For CC(C)CCNC(=O)Nc1ccc2c(c1)N(C)C(=O)c1ccccc1S2 the results were HCMV inh inactive.
Screening Cn1nc(C(=O)N2CCN(c3ccc(F)cc3)CC2)c2c1-c1ccccc1S(=O)(=O)C2 returned Pf growth 48h inconclusive, Pf growth 96h inconclusive, HCMV inh inactive, Shiga toxin inh inactive and Cycloheximide cs inactive.
Screening Cc1cc(Nc2cccc(Cl)c2)nc2ccc(NC(=O)c3cccnc3)cc12 returned HCMV inh -98.
CCCC(=O)Nc1ccc(NC(=O)c2ccco2)c(OC)c1 was read as Pf growth 48h inactive, Pf growth 96h inconclusive, HCMV inh inactive, Shiga toxin inh active and Cycloheximide cs 28.
Screening COc1ccccc1N1CCN(C(=O)CCSCc2ccccc2F)CC1 returned Pf growth 48h inactive, Pf growth 96h inconclusive, HCMV inh inactive, Shiga toxin inh 49 and Cycloheximide cs inactive.
CCOC(=O)c1cc2c(ccn2C)n1CC(=O)N1CCC(Cc2ccccc2)CC1 was read as Pf growth 48h 10µM, Pf growth 96h inconclusive, HCMV inh inactive, Shiga toxin inh inactive and Cycloheximide cs inactive.
